Laboratory results as given in PubChem BioAssay (NCATS).
Results filed as inconclusive are left out. The source made the active and inactive calls. Unless noted, calls follow the shape of the dose curve; as a rule, active = well fitted curve in the direction sought with a large enough effect; inconclusive = small, poorly fitted or top-dose-only effect, or another doubt; inactive = no such curve, though single readings can be large; an effect the other way counts as inactive or inconclusive.

Columns and labels:
[1] = target: Estrogen receptor (Homo sapiens) (UniProt P03372); test: qHTS assay for small molecule agonists of estrogen receptor alpha signaling (AID 588514; calls by dose curve;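 also: 0% = vehicle only and 100% = reference agonist; nearly all actives have a fitted effect of over 70% in size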)
Chain of Estrogen receptor (Homo sapiens) (P03372 whole entry, looked up): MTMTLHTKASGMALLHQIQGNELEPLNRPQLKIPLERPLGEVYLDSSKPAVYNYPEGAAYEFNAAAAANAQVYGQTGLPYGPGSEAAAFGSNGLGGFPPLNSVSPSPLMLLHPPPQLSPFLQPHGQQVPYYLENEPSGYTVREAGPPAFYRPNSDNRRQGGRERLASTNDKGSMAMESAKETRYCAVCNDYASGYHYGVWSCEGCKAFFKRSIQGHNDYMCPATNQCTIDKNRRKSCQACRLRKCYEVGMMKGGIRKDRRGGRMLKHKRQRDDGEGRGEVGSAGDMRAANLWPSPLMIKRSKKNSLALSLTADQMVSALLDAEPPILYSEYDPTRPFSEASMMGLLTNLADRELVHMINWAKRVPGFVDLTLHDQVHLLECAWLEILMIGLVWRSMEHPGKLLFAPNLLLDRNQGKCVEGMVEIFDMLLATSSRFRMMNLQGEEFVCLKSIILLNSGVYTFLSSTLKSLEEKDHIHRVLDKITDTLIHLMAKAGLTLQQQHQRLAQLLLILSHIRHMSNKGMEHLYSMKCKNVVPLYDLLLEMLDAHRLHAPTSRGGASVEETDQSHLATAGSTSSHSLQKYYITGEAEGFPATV
Outline: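 Cells were plated at 5000/well, incubated 4 hrs at 37 C, dosed with compound titration series, incubated 18 hrs at 37 C, loaded with CCF4 dye for 2 hrs at RT, then fluorescence was read.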

[2] = target: Glucocorticoid receptor (Homo sapiens) (UniProt P04150); test: qHTS assay for small molecule agonists of glucocorticoid receptor signaling (AID 588532; active = well fitted curve in the direction sought with a large enough effect in the signal ratio, with a control signal flat; the % refers to the signal ratio;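 also: 100% = dexamethasone at 0.1 µM and 0% = DMSO only wells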); conditions: HeLa MMTV-bla, beta-lactamase ratio, agonist, 18 h; activation: stronger effect = higher value, percent of dexamethasone control, DMSO zero
Chain of Glucocorticoid receptor (Homo sapiens) (P04150 whole entry, looked up): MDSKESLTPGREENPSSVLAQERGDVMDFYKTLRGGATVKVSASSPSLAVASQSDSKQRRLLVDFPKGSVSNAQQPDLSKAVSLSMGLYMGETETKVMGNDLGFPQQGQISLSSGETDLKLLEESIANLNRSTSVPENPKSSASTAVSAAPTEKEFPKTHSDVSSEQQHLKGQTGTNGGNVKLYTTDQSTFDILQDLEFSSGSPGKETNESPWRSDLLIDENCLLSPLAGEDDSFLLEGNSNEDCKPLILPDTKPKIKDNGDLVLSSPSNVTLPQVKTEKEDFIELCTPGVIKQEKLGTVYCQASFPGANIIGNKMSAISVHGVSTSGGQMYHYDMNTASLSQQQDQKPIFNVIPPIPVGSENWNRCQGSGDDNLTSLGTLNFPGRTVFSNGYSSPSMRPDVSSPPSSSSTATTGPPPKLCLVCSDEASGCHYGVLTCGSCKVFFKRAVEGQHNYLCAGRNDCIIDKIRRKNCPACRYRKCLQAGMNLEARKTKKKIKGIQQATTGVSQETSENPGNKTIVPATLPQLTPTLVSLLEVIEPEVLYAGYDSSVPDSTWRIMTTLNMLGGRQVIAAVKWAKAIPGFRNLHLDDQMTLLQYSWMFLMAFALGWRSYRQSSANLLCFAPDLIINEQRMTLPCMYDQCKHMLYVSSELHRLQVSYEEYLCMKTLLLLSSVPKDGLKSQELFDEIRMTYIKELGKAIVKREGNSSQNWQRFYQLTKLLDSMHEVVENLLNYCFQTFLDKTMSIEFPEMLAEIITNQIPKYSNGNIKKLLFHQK
Outline: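 Quantitative HTS using CellSensor MMTV-bla HeLa cells in charcoal/dextran-treated serum; compounds tested up to 92 uM. After 18 h at 37 C, CCF4 dye reported reporter induction.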

[3] = target: Glucocorticoid receptor (Homo sapiens) (UniProt P04150); test: qHTS assay for small molecule antagonists of glucocorticoid receptor signaling (AID 588533; active = well fitted inhibition curve with a large enough effect in the signal ratio, with a control signal flat, not every such curve was filed as active; the % refers to the signal ratio;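 also: cells stimulated with 2 nM dexamethasone as agonist; % is scaled to controls: 0 for no effect and ±100 for the full control effect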)
Outline: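 Antagonist-mode qHTS: compound titrations added to GRE-bla HeLa cells, then dexamethasone 2 nM final; 18 h, 37 C. CCF4 FRET fluorescence normalized to dexamethasone and DMSO; IC50 from Hill fit.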

[4] = target: Peroxisome proliferator-activated receptor gamma (Homo sapiens) (UniProt P37231); test: qHTS assay for small molecule agonists of peroxisome proliferator-activated receptor gamma signaling (AID 588536; active = well fitted curve in the direction sought with a large enough effect in the signal ratio, with a control signal flat, not every such curve was filed as active; the % refers to the signal ratio;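 also: 0% = DMSO basal wells and 100% = rosiglitazone at 2 µM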)
Chain of Peroxisome proliferator-activated receptor gamma (Homo sapiens) (P37231 whole entry, looked up): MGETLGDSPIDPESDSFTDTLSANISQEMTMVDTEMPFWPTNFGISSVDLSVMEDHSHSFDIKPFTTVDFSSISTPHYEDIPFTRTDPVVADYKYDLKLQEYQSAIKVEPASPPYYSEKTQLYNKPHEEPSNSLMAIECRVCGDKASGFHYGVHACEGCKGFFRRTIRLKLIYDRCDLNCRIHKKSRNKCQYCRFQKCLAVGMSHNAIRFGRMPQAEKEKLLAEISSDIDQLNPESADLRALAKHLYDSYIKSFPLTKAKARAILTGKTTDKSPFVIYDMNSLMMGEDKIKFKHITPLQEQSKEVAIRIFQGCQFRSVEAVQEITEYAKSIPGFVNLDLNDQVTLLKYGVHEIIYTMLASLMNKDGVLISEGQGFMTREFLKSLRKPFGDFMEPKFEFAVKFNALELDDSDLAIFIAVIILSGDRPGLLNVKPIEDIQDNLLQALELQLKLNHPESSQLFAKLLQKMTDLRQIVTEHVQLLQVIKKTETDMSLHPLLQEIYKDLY
Outline: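 PPAR-gamma-UAS-bla HEK293 cells in medium with 1% charcoal/dextran-treated FBS were exposed to compounds for 16 h at 37 C. Beta-lactamase activity was read with CCF4 substrate (405 nm excitation, 460/530 nm emission).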

[5] = target: Vitamin D3 receptor (Homo sapiens) (UniProt P11473); test: qHTS assay for small molecule agonists of vitamin D receptor signaling (AID 588543; calls by dose curve;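 also: 0% = DMSO basal and 100% = reference agonist control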)
Chain of Vitamin D3 receptor (Homo sapiens) (P11473 whole entry, looked up): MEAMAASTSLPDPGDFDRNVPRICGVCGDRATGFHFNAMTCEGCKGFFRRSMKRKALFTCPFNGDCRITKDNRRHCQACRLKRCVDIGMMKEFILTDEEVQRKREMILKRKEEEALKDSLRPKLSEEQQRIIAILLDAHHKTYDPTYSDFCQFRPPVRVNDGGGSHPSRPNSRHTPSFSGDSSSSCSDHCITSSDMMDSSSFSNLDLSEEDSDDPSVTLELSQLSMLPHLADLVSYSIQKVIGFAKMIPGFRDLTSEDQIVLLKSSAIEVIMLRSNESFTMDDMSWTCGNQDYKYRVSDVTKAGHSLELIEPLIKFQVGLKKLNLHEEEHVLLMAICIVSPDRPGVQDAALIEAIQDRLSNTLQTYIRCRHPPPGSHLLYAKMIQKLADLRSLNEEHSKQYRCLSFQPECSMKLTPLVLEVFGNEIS
Outline: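 VDR-UAS-bla HEK293T cells, 2000/well, 2% charcoal-stripped FBS; compound titration 16 h at 37 C; CCF4 beta-lactamase ratio read. Normalized to 50 nM 1-alpha,25-dihydroxyvitamin D3 (100%) and DMSO; Hill fit gives EC50, efficacy.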

[6] = qHTS assay for small molecule agonists of retinoid X receptor alpha signaling (AID 588544; calls by dose curve;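 as to activation: 0% = DMSO basal wells and 100% = reference agonist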); conditions: HEK293T RXRa-UAS-bla, beta-lactamase reporter, 18 h; 530 nm emission
[7] = target: Retinoic acid receptor RXR-alpha (Homo sapiens) (UniProt P19793); test: as above
Chain of Retinoic acid receptor RXR-alpha (Homo sapiens) (P19793 whole entry, looked up): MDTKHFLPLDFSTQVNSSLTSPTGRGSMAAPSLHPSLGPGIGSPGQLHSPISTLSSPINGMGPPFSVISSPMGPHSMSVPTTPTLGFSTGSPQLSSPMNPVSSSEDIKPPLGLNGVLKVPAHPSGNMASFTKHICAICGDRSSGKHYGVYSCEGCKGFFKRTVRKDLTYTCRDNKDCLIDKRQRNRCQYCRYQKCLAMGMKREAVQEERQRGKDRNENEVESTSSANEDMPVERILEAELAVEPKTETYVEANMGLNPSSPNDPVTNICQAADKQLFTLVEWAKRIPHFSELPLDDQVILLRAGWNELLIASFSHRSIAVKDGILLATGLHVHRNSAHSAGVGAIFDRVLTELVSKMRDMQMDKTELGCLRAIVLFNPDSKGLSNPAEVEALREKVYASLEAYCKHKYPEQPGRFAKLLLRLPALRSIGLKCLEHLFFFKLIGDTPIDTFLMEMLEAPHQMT

[8] = qHTS assay for small molecule antagonists of retinoid X receptor alpha signaling (AID 588546; active = well fitted inhibition curve with a large enough effect in the signal ratio, with a control signal flat, not every such curve was filed as active; the % refers to the signal ratio;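 also: cells stimulated with 9-cis-retinoic acid as agonist; % is scaled to controls: 0 for no effect and ±100 for the full control effect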); conditions: HEK293T RXRa-UAS-bla, beta-lactamase ratio, antagonist mode; measured here: W530 green channel, cytotoxicity proxy
Outline: (§1)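 Beta-lactamase reporter inhibition, read as CCF4 fluorescence ratio (ex 405, em 460/530 nm) after 2 h at RT. HEK293T UAS-bla cells, 2500/well, were stimulated with 9-cis-RA at 500 or 100 nM final alongside test compound for 18 h at 37 C.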

[9] = target: Retinoic acid receptor RXR-alpha (Homo sapiens) (UniProt P19793); test: as above; conditions: HEK293T RXRa-UAS-bla, beta-lactamase ratio, antagonist mode
Outline: as §1

[10] = target: Thyroid hormone receptor beta (Homo sapiens) (UniProt P10828); test: qHTS assay for small molecule antagonists of thyroid hormone receptor beta signaling (AID 588547; active = well fitted inhibition curve with a large enough effect in the signal ratio, with a control signal flat, not every such curve was filed as active; the % refers to the signal ratio;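 also: cells stimulated with 0.4 nM T3 agonist during compound exposure; series mostly up to about 77 µM; % is scaled to controls: 0 for no effect and ±100 for the full control effect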); conditions: TR-UAS-bla HEK293, beta-lactamase ratio, antagonist mode, 18 h
Chain of Thyroid hormone receptor beta (Homo sapiens) (P10828 whole entry, looked up): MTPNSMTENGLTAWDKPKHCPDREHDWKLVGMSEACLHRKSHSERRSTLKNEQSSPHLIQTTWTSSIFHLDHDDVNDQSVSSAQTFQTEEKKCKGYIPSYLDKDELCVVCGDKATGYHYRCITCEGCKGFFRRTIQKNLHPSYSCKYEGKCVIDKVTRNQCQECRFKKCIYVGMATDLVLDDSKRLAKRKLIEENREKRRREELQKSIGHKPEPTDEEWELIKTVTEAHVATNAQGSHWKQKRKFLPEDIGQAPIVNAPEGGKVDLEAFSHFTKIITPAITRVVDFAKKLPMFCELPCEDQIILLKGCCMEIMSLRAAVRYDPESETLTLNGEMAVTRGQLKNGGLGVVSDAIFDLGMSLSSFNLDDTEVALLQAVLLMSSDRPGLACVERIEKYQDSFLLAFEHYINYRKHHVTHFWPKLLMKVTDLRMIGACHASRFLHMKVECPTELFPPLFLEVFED
Outline: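 Inhibition of T3-driven (0.4nM final) beta-lactamase reporter activity was measured over 0.59 nM to 92 uM compound after 18 h at 37 C. The cells were GripTite HEK293 TR-UAS-bla in charcoal/dextran-stripped serum, with CCF4 ratio read-out and IC50 from Hill fits.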

[11] = qHTS assay for small molecule activators of the p53 signaling pathway (AID 651743; active = well fitted activation curve with a large enough effect in the signal ratio, not every such curve was filed as active; the % refers to the signal ratio; also: series mostly up to about 92 µM; % of control where 0% means no effect); conditions: HCT-116 p53RE-bla, beta-lactamase FRET ratio, 16 h; activation: stronger effect = higher value
Outline: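 Read-out is fluorescence intensity from the LiveBLAzer B/G FRET substrate, added for 2 hours at room temperature after HCT-116 p53RE-bla cells had been incubated with compounds for 16 hours at 37 C.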

[12] = qHTS assay for environmental chemicals that activate the Aryl hydrocarbon Receptor (AhR) signaling pathway (AID 651777); conditions: 1A2-DRE human hepatoma cells, luciferase, 24 h; activation: stronger effect = higher value; also: % of control where 0% means no effect; nearly all actives have a fitted effect of over 15% in size
Outline: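 1A2-DRE human hepatoma reporter line; 1,200 cells/well; cmpd or DMSO 24 h, 37 C/5% CO2; One-Glo 30 min RT; luciferase lum.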

[13] = target: Peroxisome proliferator-activated receptor alpha (Homo sapiens) (UniProt Q07869); test: qHTS assay for small molecule agonists of the peroxisome proliferator-activated receptor alpha (PPARalpha) signaling pathway (AID 651778); conditions: PathHunter PPARalpha complementation, chemiluminescence, 6 h; max response: stronger effect = higher value; also: % of control where 0% means no effect
Chain of Peroxisome proliferator-activated receptor alpha (Homo sapiens) (Q07869 whole entry, looked up): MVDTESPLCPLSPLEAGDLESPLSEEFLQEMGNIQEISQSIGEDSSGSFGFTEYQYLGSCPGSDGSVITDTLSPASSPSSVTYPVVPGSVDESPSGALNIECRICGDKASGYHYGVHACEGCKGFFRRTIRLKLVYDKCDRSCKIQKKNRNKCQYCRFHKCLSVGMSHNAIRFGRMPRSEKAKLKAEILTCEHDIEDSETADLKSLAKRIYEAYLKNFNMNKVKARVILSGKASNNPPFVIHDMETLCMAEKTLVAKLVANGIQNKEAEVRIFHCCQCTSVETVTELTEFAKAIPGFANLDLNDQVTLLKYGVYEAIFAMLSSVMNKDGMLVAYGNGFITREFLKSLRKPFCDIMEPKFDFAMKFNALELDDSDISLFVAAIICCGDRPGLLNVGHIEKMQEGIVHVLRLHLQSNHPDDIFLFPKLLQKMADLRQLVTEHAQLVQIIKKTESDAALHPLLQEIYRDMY
Outline: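 Chemiluminescence from complemented enzyme reported PPARalpha activation in cells after 6 hr of compound treatment at 37 C. The detection reagent was incubated for 60 min at room temperature, and compounds were scored as agonists.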

[14] = qHTS assay for small molecule agonists of the antioxidant response element (ARE) signaling pathway measured by Nrf2-dependant transcriptional activity (AID 720636; active = well fitted curve in the direction sought with a large enough effect in the repeat runs; an effect the other way counts as inactive or inconclusive;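 also: HepG2 cells with an ARE-driven luciferase reporter; % of control where 0% means no effect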)
Outline: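 Cells: ARE-luc HepG2 with Nrf2-responsive luciferase. Medium contained 1% dialyzed FBS. Compound exposure lasted 16 hr at 37 C and 5% CO2, followed by ONE-Glo luciferase detection.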

[15] = qHTS assay for small molecule agonists of the antioxidant response element (ARE) signaling pathway measured by Nrf2-dependant transcriptional activity - cell viability counter screen (AID 720653; active = well fitted curve in the direction sought with a large enough effect in the repeat runs; an effect the other way counts as inactive or inconclusive; also: % is scaled to controls: 0 for no effect and ±100 for the full control effect); conditions: ARE-bla HepG2 viability, CellTiter-Glo ATP luminescence, 16 h; max response: stronger effect = lower value
Outline: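 Cytotoxicity counter screen: intracellular ATP quantified by CellTiter-Glo luminescence in the same ARE-bla HepG2 plates, after 16 h compound exposure and a 2 h beta-lactamase substrate step.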

[16] = qHTS assay for cell viability of HEK293 cells (AID 743288); conditions: ATP luminescence (CellTiter-Glo), 18 h; max response: stronger effect = lower value; also: % is scaled to controls: 0 for no effect and ±100 for the full control effect; nearly all actives have a fitted effect of over 50% in size
Outline: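 Parental HEK293 cells, 2,000 per well, preincubated at least 5 h at 37 C, then exposed to compounds in DMSO for 18 h at 37 C. Viability by CellTiter-Glo ATP luminescence after 30 min at room temperature.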

[17] = qHTS assay for cell viability of the p53RE-bla HCT-116 cell line (AID 743292); also: % is scaled to controls: 0 for no effect and ±100 for the full control effect; nearly all actives have a fitted effect of over 55% in size
Outline: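 HCT-116 p53RE-bla cells seeded 4,000/well; 5 h at 37 C; compound (DMSO) added; 16 h at 37 C; CellTiter-Glo added, 30 min RT; luminescence read.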

[18] = target: Nuclear receptor subfamily 1 group I member 2 (Rattus norvegicus) (UniProt Q9R1A7); test: qHTS assay for small molecule activators of the rat pregnane X receptor (rPXR) signaling pathway (AID 651751; call rule not given here; also: 0% is about no effect); conditions: rPXR reporter cells, luciferase (One-Glo), 24 h
Chain of Nuclear receptor subfamily 1 group I member 2 (Rattus norvegicus) (Q9R1A7 whole entry, looked up): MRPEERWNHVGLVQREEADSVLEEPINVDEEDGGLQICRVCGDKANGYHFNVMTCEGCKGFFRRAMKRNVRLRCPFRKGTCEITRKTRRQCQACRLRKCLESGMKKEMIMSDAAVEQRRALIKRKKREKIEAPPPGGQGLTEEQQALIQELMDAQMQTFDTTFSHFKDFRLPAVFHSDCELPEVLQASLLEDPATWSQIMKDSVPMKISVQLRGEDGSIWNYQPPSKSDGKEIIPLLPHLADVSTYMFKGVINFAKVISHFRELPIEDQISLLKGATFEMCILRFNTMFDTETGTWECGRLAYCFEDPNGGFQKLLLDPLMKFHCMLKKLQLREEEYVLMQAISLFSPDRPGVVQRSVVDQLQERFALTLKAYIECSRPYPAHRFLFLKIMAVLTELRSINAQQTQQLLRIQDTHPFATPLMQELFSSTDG

[19] = target: Peroxisome proliferator-activated receptor delta (Homo sapiens) (UniProt Q03181); test: qHTS assay for small molecule agonists of peroxisome proliferator-activated receptor delta signaling (AID 588534; calls by dose curve;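 also: 0% = DMSO basal wells and 100% = positive control agonist at 10 µM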)
Chain of Peroxisome proliferator-activated receptor delta (Homo sapiens) (Q03181 whole entry, looked up): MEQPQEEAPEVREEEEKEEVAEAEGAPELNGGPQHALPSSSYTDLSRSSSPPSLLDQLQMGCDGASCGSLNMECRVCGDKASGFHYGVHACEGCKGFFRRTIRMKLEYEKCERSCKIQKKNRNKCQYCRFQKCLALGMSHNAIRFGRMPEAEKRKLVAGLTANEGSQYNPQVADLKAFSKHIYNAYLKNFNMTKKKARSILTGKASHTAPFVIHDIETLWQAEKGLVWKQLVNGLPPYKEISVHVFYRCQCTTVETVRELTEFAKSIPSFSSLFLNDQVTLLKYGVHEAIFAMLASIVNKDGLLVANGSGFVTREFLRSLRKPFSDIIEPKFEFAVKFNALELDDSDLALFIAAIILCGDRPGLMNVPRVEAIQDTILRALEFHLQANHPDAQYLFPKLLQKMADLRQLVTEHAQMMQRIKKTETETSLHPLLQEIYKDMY
Outline: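 Fluorescence from CCF4 substrate cleavage by beta-lactamase reporter, read 2 hrs at RT, measured agonist activity. Compounds were tested with 18 hrs exposure at 37 C. Concentration-response data fitted to Hill equation.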

[20] = target: Thyroid hormone receptor beta (Homo sapiens) (UniProt P10828); test: qHTS assay for small molecule agonists of thyroid hormone receptor beta signaling (AID 588545; calls by dose curve;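 also: 0% = DMSO only and 100% = 10 nM T3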)
Outline: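 TR-UAS-bla GripTite HEK 293 cells (2500/well, medium with 2% charcoal/dextran FBS) were treated in agonist mode for 18 h at 37 C, titrated. Beta-lactamase was read by CCF4 ratio after 2 h; normalized to 10 nM T3 (100%) and DMSO, Hill-fitted for EC50 and efficacy.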

| SMILES | Potency [1] | activation [2] | Potency [3] | Potency [4] | outcome [5] | max response [6] [%] | Potency [7] | max response [8] [%] | max response [9] | activity change % (negative = inhibition) [10] | activation [11] | activation [12] | max response [13] | Potency [14] | max response [15] | max response [16] | Potency [17] | max response [18] | outcome [19] | Potency [20] |
| --- | --- | --- | --- | --- | --- | --- | --- | --- | --- | --- | --- | --- | --- | --- | --- | --- | --- | --- | --- | --- |
| Nc1c(Cl)c(F)nc(OCC(=O)O)c1Cl | inactive | -4.31% (inactive) | inactive | inactive | inactive | 5.84 | inactive | -12.1 | -9.36% (inactive) | 11.1% (inactive) | 0.955% (inactive) | 1.14% (inactive) | 0.318% (inactive) | inactive | 1.18% (inactive) | 4.54% (inactive) | inactive | -2.68% (inactive) | – | – |
| COP(=O)(OC)SCn1c(=O)oc2cc(Cl)cnc21 | inactive | – | inactive | inactive | inactive | – | – | – | – | – | 13.8% (inactive) | – | -1.8% (inactive) | – | -47.9% (inactive) | -26% (inactive) | inactive | -7.83% (inactive) | inactive | – |
| COP(=S)(OC)Oc1ccc([N+](=O)[O-])c(C)c1 | inactive | -13.6% (inactive) | inactive | inactive | inactive | -4.53 | inactive | -7.02 | -30.1% (inactive) | 7.88% (inactive) | – | 2.78% (inactive) | -4.6% (inactive) | inactive | -3.17% (inactive) | -7.08% (inactive) | inactive | -1.75% (inactive) | inactive | inactive |
| CCOP(=O)(OCC)SCSP(=S)(OCC)OCC | inactive | -5.04% (inactive) | inactive | inactive | inactive | – | – | -5.91 | -11.3% (inactive) | -5.46% (inactive) | -1.69% (inactive) | 6.55% (inactive) | -0.113% (inactive) | inactive | -1.01% (inactive) | -5.51% (inactive) | inactive | – | inactive | inactive |
| CC(C)Oc1cc(-n2nc(C(C)(C)C)oc2=O)c(Cl)cc1Cl | inactive | 12% (inactive) | inactive | – | inactive | – | – | – | – | -6.22% (inactive) | 0.204% (inactive) | 0.842% (inactive) | 0.863% (inactive) | inactive | -16% (inactive) | -26.7% (inactive) | – | – | inactive | inactive |
| CCOP(=O)(OCC)Oc1ccc2c(C)c(Cl)c(=O)oc2c1 | inactive | -3.39% (inactive) | inactive | – | – | 2.41 | inactive | -10.4 | -0.0168% (inactive) | -0.271% (inactive) | 2.64% (inactive) | 0.485% (inactive) | -3.26% (inactive) | inactive | -2.45% (inactive) | -8.63% (inactive) | inactive | 12.3% (inactive) | inactive | – |
| CNC(=O)O/N=C/C(C)(C)S(C)(=O)=O | inactive | 9.32% (inactive) | inactive | inactive | – | -16.6 | inactive | -10.7 | 0.762% (inactive) | – | -2.46% (inactive) | -0.939% (inactive) | -0.004% (inactive) | inactive | 1.38% (inactive) | – | inactive | 1.26% (inactive) | – | inactive |
| CC(C)(C)C(O)C(Oc1ccc(-c2ccccc2)cc1)n1cncn1 (stereo unspecified) | inactive | – | inactive | inactive | inactive | – | – | – | – | -13.8% (inactive) | 6.28% (inactive) | 0.741% (inactive) | 1.37% (inactive) | inactive | -1.48% (inactive) | -21.2% (inactive) | inactive | – | – | – |
| [Ga]#[As] | inactive | 4.24% (inactive) | inactive | – | – | -5.43 | inactive | -11 | 6.85% (inactive) | – | -1.62% (inactive) | 0.963% (inactive) | -1.03% (inactive) | inactive | -2.5% (inactive) | -2.89% (inactive) | inactive | -5.29% (inactive) | inactive | inactive |
| CC1(C)CC/C(=C\c2ccc(Cl)cc2)C1(O)Cn1cncn1 (stereo unspecified) | inactive | -0.523% (inactive) | inactive | inactive | inactive | 6 | inactive | 5.05 | -37.6% (inactive) | -0.512% (inactive) | – | 7.02% (inactive) | 0.489% (inactive) | inactive | -5.93% (inactive) | -11.5% (inactive) | inactive | 12.5% (inactive) | inactive | – |
| CCCCOCCOC(C)=O | inactive | -12.9% (inactive) | inactive | inactive | inactive | -13.2 | inactive | -13.5 | -8.99% (inactive) | -3.6% (inactive) | 0.23% (inactive) | 0.977% (inactive) | 0.401% (inactive) | inactive | -5.86% (inactive) | -2.95% (inactive) | – | 2.29% (inactive) | inactive | – |
